High-throughput results: PubChem, several laboratories
hiPSC survival: enhancers of human iPSC single-cell survival | hiPSC single-cell survival, ATPlite luminescence; 100% = ROCK inhibitor wells, 0% = DMSO | survival enhancement, % at 20 µM | 360,000 compounds, 0.044% hits | AID 602274; in the data active means survival enhancement above about 18%;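 further: cells exposed to compounds for 16 hours before the ATP read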
V-ATPase pH: alters yeast V-ATPase proton transport. 350,000 compounds, 0.37% hits. S. cerevisiae, pHLuorin cytosolic pH fluorescence. response, % at 10 µM; in the data active means response mostly above about 7.3%, no sharp cut-off; inactive means mostly below about 5.4%; further: actives read high
CR mimetic SO: yeast age-related superoxide inhibition as caloric restriction mimetic. S. cerevisiae aged cells, superoxide DHE fluorescence; hits give low values. superoxide response (% of plate mean), % at 10 µM. 330,000 compounds, 0.18% hits;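 active means superoxide response under a set limit, about three screen SD below normal, cut at about 65% in these data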;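 further: yeast aged for seven days with compound at 30 °C before DHE staining; 100% = average MFI of all compound-treated wells on the plate with controls excluded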
Fh CTSL1 inh: blocks F. hepatica cathepsin L1 in PFM18AAP counter-screen | inhibition, % at 5.96 µM | recombinant F. hepatica cathepsin L1, Z-Leu-Arg-MCA fluorescence | AID 1906 | 300,000 compounds, 0.49% hits;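 active means inhibition above the mean of all tested compounds plus 3 SD, set per screening campaign, cut at about 17% in these data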;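 further: 0% = plate median of test compound wells and 100% = 1 µM Z-Phe-Ala-diazomethylketone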
Superoxide pick: yeast aging superoxide inhibition, cherry pick confirmation | shares compounds with CR mimetic SO | S. cerevisiae aging, superoxide DHE fluorescence; hits give low values | superoxide response (% of plate), % at 10 µM | 850 compounds, 1% hits | AID 434994;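 active means superoxide signal below 65% of the plate average of sample wells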;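 further: cells aged with compound for 7 days at 30 degrees C before staining; 100% equals mean DHE fluorescence of all compound wells on the plate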
DHE fluor count: DHE fluorescence interference, counter-screen artifact | shares compounds with CR mimetic SO | S. cerevisiae BY4741, flow cytometry; hits give low values | fluorescence response, % at 10 µM | 850 tested, under 10 active | AID 435000;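 active means fluorescence response below 15%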;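 further: percent of the mean fluorescence averaged over all compound wells on the plate; lower means stronger quenching of DHE signal or ROS scavenging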
* marks the source's active call; other numbers are inactive results; . = no result shown. Shown are actives, neighbours in structure and some others; about 1% of the full set was active somewhere.

SMILES | hiPSC survival | V-ATPase pH | CR mimetic SO | Fh CTSL1 inh | Superoxide pick | DHE fluor count
CC(C)CN(C)Cc1c(C(=O)N2CCc3ccccc3C2)nc2ccc(Cl)cn12 | 0 | 5 | 80 | 1 | . | .
CCOC(=O)c1c(C)oc2ccc(OC(=O)c3cccs3)cc12 | -1 | -5 | 70 | -1 | . | .
CCCc1nc2ccc(C)cn2c1Cc1cccc(Cl)c1 | 0 | . | . | . | . | .
Cc1ccc(NC(=O)COc2ccc3c(c2)OCO3)c(C)c1 | 0 | 0 | 113 | . | . | .
CC(=O)c1c(-c2ccccc2)[nH]c2ccccc12 | 0 | 1 | 103 | -1 | . | .
O=C(OCc1c(F)cccc1Cl)c1cnc2ccccc2n1 | 0 | -4 | 54* | 2 | 101 | 88
Cc1cc(C)n(CC(=O)NC2C(=O)N3C(C(=O)O)=C(CSc4nnc(C)s4)CSC23)n1 (stereo not given) | 0 | 5 | 110 | 2 | . | .
Cc1ccc(CN(CC(=O)NCCc2ccccc2)C(=O)CCCC(=O)Nc2cc(C)on2)cc1 | 2 | 2 | 64* | -1 | 108 | 91
Cc1cccc(NC(=O)c2nc[nH]c2C(=O)N[C@@H](CC(C)C)C(=O)OCc2ccccc2)c1 | -1 | 3 | 63* | 3 | 91 | 94
COc1ccccc1-c1nc(SCC(=O)NCC2CCCO2)c2c(=O)n(C)c(=O)n(C)c2n1 (stereo not given) | . | . | 112 | 0 | . | .
CC(NC(=O)Cc1ccccc1)c1cc2c(cc1Br)OCCCO2 (stereo not given) | -1 | 1 | 88 | -1 | . | .
COc1ccc(NC(=O)CN2C(=O)NC(C)(C3CC3)C2=O)cc1S(=O)(=O)N1CCOCC1 (stereo not given) | 0 | 10 | 139 | . | . | .
Cc1cccnc1C(NC(=O)C1CCN(CCOc2ccc(F)cc2)CC1)c1ccc(F)cc1 (stereo not given) | 1 | . | . | . | . | .
Cc1cc(=O)n2[nH]c(SCc3ccccc3)nc2n1 | -1 | -1 | 109 | -6 | . | .
C[C@]12CCC3C(CC[C@H]4CCCC[C@]34C)C1CC[C@@]2(O)CNCCO (stereo not given in full) | -1 | -2 | 111 | . | 91 | 95
CC(=O)c1cccc(NC(=O)C(C)OC(=O)c2cccc(S(=O)(=O)N3CCN(C)CC3)c2)c1 (stereo not given) | 0 | 7 | 90 | . | . | .
Cc1cccc(NC(=O)c2nc[nH]c2C(=O)N[C@@H](C)C(=O)OCc2ccccc2)c1 | 6 | 1 | 87 | 3 | . | .
COc1cccc(NC(=O)CN2CCC(C)CC2)c1 | 3 | 0 | 93 | -1 | . | .
CC(CCc1ccccc1)NC(=O)COC(=O)C1CCC(C(C)(C)C)CC1 (stereo not given) | -1 | 0 | 106 | 4 | . | .
CN(C)C(CNC(=O)CSc1nc2sc3c(c2c(=O)n1C)CCCC3)c1ccccc1 (stereo not given) | 0 | -2 | 91 | . | . | .
COc1cc(/C=N/NC(=O)c2ccc(CN3C(=O)c4cccc5cccc3c45)cc2)cc(OC)c1O | 0 | 0 | 103 | 7 | . | .
O=C(CNC(=O)c1ccccc1)NCC(=O)OCc1ccccc1Cl | -1 | -1 | 109 | -8 | . | .
O=C(Nc1ccccc1)c1cccc(C(=O)Nc2ccccc2)n1 | 0 | 5 | 106 | 3 | . | .
CCn1c(SCC(=O)N2CCN(S(=O)(=O)c3ccccc3)CC2)nnc1-c1cccs1 | -1 | 4 | 63* | 0 | 101 | 92
CCCNC(=O)[C@@H]1CCCN1C(=O)C1CCN(S(=O)(=O)c2ccc(C)cc2)CC1 | 0 | 5 | 64* | -1 | 116 | 109
SMILES | hiPSC survival | V-ATPase pH | CR mimetic SO | Fh CTSL1 inh | Superoxide pick | DHE fluor count
O=C(NCc1cccc(C(F)(F)F)c1)C1CC(c2ccccc2C(F)(F)F)=NO1 (stereo not given) | -3 | -2 | . | 0 | . | .
CC(C)c1ccc(CN(C(=O)c2cccs2)C2CCS(=O)(=O)C2)cc1 (stereo not given) | 0 | -1 | 99 | 9 | . | .
O=C(Nc1ccc2oc(-c3ccncc3)nc2c1)c1ccccc1 | 0 | -3 | 100 | 3 | . | .
CC(C)(C)c1ccc(-c2n[nH]c(=S)n2/N=C/c2ccncc2)cc1 | 5 | -1 | 43* | 3 | 115 | 127
CC(C)CCC(CCNCc1ccccn1)c1ccc(Cl)cc1 (stereo not given) | -1 | -2 | 48* | 0 | 107 | 109
COc1ccc(Nc2nc(-c3sc(N)nc3C)cs2)cc1 | -5 | 6 | 108 | 3 | . | .
COc1ccc(CCN2C(=O)C3C4CC(C5C(C(=O)NN)=NOC45)C3C2=O)cc1OC (stereo not given) | -3 | -4 | 105 | 0 | . | .
CN(Cc1c(F)cccc1Cl)C(=O)CNC(=O)c1cccs1 | 0 | 1 | 110 | 0 | . | .
CN(C)C(=O)c1cnc(Cc2c[nH]c3ccccc23)c(I)c1 | -2 | . | . | . | . | .
O=C(NCCCn1ccnc1)c1cccc(Br)c1 | 0 | 2 | 100 | -5 | . | .
Cc1cccc(C(=O)N(c2ccccn2)C(C)c2ccco2)c1 (stereo not given) | 0 | -3 | 111 | -6 | . | .
CCn1c2ccccc2c2cc(NC(C)=O)ccc21 | 1 | 4 | 111 | -1 | 107 | 105
Cc1noc(NS(=O)(=O)c2ccc(N/C=C/C(=O)c3ccc4c(c3)OCO4)cc2)c1C | -2 | 0 | 65* | 7 | 103 | 123
C=C(C)CSc1nc2ncccc2[nH]1 | -5 | -8 | 96 | -2 | . | .
Cc1ccc(C(C(=O)NC(C)(C)C)N(CC2CCCO2)C(=O)CCC(=O)Nc2ccccn2)cc1 (stereo not given) | 0 | 2 | 101 | -3 | . | .
COc1cc(C)c(S(=O)(=O)N2CCCC2)cc1C | -3 | -2 | 59* | 1 | 80 | 92
O=C(Cn1nc(Br)nc1Br)c1ccccc1 | -1 | 0 | 57* | -6 | 102 | 101
CC1(C)Cc2ccccc2C2=NNC(=O)C2=N1 | -2 | 0 | 56* | -1 | 89 | 87
CCc1sc(C(=O)NCCc2ccc(S(N)(=O)=O)cc2)cc1Br | -1 | 1 | 101 | -1 | . | .
CCCc1cc(=O)n2[nH]c(NCc3ccc(OC)c(OC)c3)nc2n1 | -2 | 1 | 99 | -3 | . | .
Cc1ccc(C(=O)N2CCN(c3cccc(Cl)c3)CC2)cc1C | -1 | -4 | 103 | -1 | 109 | 100
O=C(N/N=C\c1c(O)ccc2ccccc12)c1ccc(O)cc1 | 0 | 1 | 98 | 0 | . | .
O=C(Nc1ccc2nc3ccccc3nc2c1)c1ccc(Br)cc1 | 0 | -35 | 99 | 0 | 93 | 113
O=C(CSc1ccc(-c2nc3ccccc3[nH]2)cn1)Nc1ccc(S(=O)(=O)N2CCCC2)cc1 | -1 | 2 | 64* | -1 | 119 | 109
O=C1C(c2ccccc2)=[N+]([O-])c2ccccc21 | -2 | -1 | 57* | 31* | 81 | 95
CCN(CC)CC(O)Cn1c2ccccc2c2ccccc21 (stereo not given) | -2 | 2 | 87 | -1 | 112 | 90
CCCCn1c(N)c(N(CCOC)C(=O)c2ccc(C)c(S(=O)(=O)N3CCCCC3)c2)c(=O)[nH]c1=O | 0 | -1 | 108 | 2 | . | .
Cc1nnsc1-c1c(C(=O)N2CCOCC2)c(C)nn1-c1ccc(Cl)cc1 | 0 | 1 | 46* | 2 | 98 | 87
